Potency data for 49 compounds are collected here from PubChem BioAssay (Tox21).

The test addresses Beta-2 adrenergic receptor (Homo sapiens) (UniProt P07550). Description: Adrenergic beta2 receptor (ADRB2) small molecule agonists, cell-based qHTS assay (AID 1963593).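 Note: CHO cells stably overexpressing human ADRB2.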 The conditions noted are these: CHO-ADRB2 cells, cAMP HTRF, 30 min; series mostly up to 42.5 µM. The method in brief: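 CHO cells stably over-expressing ADRB2 were plated overnight at 37C, then dosed with compounds plus a stimulation mix containing 100uM IBMX and 25uM Ro-20-1724 for 0.5hr at room temperature. cAMP was measured by HTRF competition, 1hr.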

Inconclusive results are not listed. Entries that show only a call come without a potency. Active and inactive are the calls of the source. Calls come from the whole dose curve.

Beta-2 adrenergic receptor (Homo sapiens), sequence (P07550 whole entry, looked up): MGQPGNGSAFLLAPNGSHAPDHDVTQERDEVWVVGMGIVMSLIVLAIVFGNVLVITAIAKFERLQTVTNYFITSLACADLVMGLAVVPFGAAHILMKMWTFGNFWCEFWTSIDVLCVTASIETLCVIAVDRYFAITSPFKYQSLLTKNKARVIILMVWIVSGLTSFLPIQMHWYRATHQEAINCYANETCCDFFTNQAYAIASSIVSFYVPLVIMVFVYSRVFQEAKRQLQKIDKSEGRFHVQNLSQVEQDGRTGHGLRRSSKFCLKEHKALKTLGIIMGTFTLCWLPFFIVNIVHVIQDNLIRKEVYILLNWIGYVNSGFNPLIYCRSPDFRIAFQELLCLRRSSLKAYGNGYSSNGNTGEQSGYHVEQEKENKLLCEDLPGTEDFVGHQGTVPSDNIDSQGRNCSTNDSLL

As for `CC1=CC(O)CC(C)(C)C1` (centres undefined), the Potency result was “inactive”.
With `CC(C)(C)N`, the Potency entry is “inactive”.
The result for `NC(=O)NS(=O)(=O)c1ccc(N)cc1` reads “inactive”; that for `CC(=O)[C@H]1CC[C@H]2[C@@H]3C[C@H](C)C4=CC(=O)CC[C@]4(C)[C@H]3[C@@H](O)C[C@]12C`, “inactive”; that for `Cc1cc(NS(=O)(=O)c2ccc(N)cc2)nc(C)n1`, “inactive”.
The result for `OC[C@@H](O)[C@H](O)[C@@H](O)[C@@H](O)CO` reads “inactive”.
The result for `O=Cc1ccccc1[N+](=O)[O-]` reads “inactive”.
Regarding `CCOc1cc(OCC)c(C(C)=O)cc1OCC`, the Potency result was “inactive”.
The result for `O=C(N[C@@H](Cc1ccccc1)[C@@H](O)C(=O)N1C[C@@H](O)[C@@H](O)C1)c1cc2cc(Cl)ccc2[nH]1` reads “inactive”; that for `CC(C)=NNC(N)=S`, “inactive”; that for `CC(=O)OCC(=O)[C@@]1(O)CCC2C3CCC4=CC(=O)CC[C@]4(C)C3[C@@H](O)C[C@@]21C` (some centres undefined), “inactive”.
In the case of `C=C(C)CCCC`, the Potency entry is “inactive”.
The result for `CCOC(=O)c1c(N)sc2c1CCN(Cc1ccccc1)C2` reads “inactive”; that for `CC1=NN(c2ccc(C(=O)O)cc2)C(=O)C1`, “inactive”; that for `O=C1OCc2ccccc21`, “inactive”.
Consider `CCCCCCCCCCCC(=O)Cl`, for which the Potency result was “inactive”.
The result for `CCCCCCCCCCCC(=O)NCCCN(C)C` reads “inactive”; that for `CCCCCCC(CCCCCCCCCCC(=O)OCC(COC(C)=O)OC(C)=O)OC(C)=O` (centres undefined), “inactive”.
Consider `O=C(OCC(COC(=O)c1ccccc1)(COC(=O)c1ccccc1)COC(=O)c1ccccc1)c1ccccc1`, for which the Potency result was “inactive”.
With `CC(=O)NO`, the Potency result is “inactive”.
`CC(C)CCCCCCc1ccc(OCCOCCO)cc1`: the Potency entry is “inactive”.
Regarding `CC(C)c1ccc(C#N)cc1`, the Potency entry was “inactive”.
The result for `Cc1ccc(C=O)s1` reads “inactive”; that for `CCOC(=O)CC1(C)OCC(C)O1` (centres undefined), “inactive”.
In the case of `Cc1ccnc2ccccc12`, the Potency result is “inactive”.
In the case of `Nc1ncnc(Nc2ccccc2)n1`, the Potency result is “inactive”.
On to `CCCCOCCOC(=O)CCCCCCCCC(=O)OCCOCCCC`, for which the Potency result was “inactive”.
With `Nc1cnn([C@@H]2O[C@H](CO)[C@@H](O)[C@H]2O)c(=O)n1`, the Potency result is “inactive”.
Consider `CO[Si](CCCS)(OC)OC`, for which the Potency result was “inactive”.
As to `O=C(CCCCCCCCC#CI)Oc1ccccc1`, the Potency result is “inactive”.
The result for `Oc1cn2c(n1)Nc1ccc(Cl)c(Cl)c1C2` reads “inactive”; that for `Cc1nc(-c2ccc(Cl)cc2)oc1COC(C)(C)C(=O)O`, “inactive”; that for `COc1ccc2[nH]c(S(=O)Cc3ncc(C)c(OC)c3C)nc2n1` (centres undefined), “inactive”.
Consider `ClCCl`, for which the Potency entry is “inactive”.
The result for `C[C@H](CN1CCCC1)C(=O)c1ccc(C(F)(F)F)cc1` reads “inactive”.
On to `Oc1cccc2[nH]ccc12`, for which the Potency result is “inactive”.
The result for `COCC(=O)Nc1c(I)c(C(=O)NCC(O)CO)c(I)c(C(=O)N(C)CC(O)CO)c1I` (centres undefined) reads “inactive”.
The result for `C=C(C)C(=O)OCC1CCCO1` (centres undefined) reads “inactive”; that for `CC(C)C[C@H](NC(=O)[C@H](CCc1ccccc1)NC(=O)CN1CCOCC1)C(=O)N[C@@H](Cc1ccccc1)C(=O)N[C@@H](CC(C)C)C(=O)[C@@]1(C)CO1`, “inactive”; that for `Cc1ccc(OC(=O)c2ccccc2O)cc1`, “inactive”.
The result for `CCN(CC)CC(=O)Nc1c(C)cccc1C(=O)OC` reads “inactive”; that for `CC(C)CC(C)CC(C)CC(C)COC(=O)c1ccccc1C(=O)OCC(C)CC(C)CC(C)CC(C)C` (centres undefined), “inactive”; that for `CCCCCCOC(=O)C(C)C`, “inactive”.
As to `C=CCOc1nc(OCC=C)nc(OCC=C)n1`, the Potency result was “inactive”.
The result for `O=[N+]([O-])c1ccc(/C=N\O)o1` reads “inactive”; that for `C#CC(C)N(C)C(=O)Nc1ccc(Cl)cc1` (centres undefined), “inactive”; that for `COCCO`, “inactive”.
As to `O=c1[nH]sc2cc(Cl)ccc12`, the Potency result is “inactive”.
With `CCN(CC)C(=O)N1CCN(C)CC1`, the Potency entry was “inactive”.
